From PubChem
Only some compounds are listed: those with a hit (about 7.9% of all), similar ones and a draw of the others.
MCF10A rerep: induces DNA re-replication in MCF 10a normal breast cells | actives 2.9% (n = 350,000) | Potency, µM (series often up to 46.1 µM), without a hit: at the highest dose activity, positive = re-replication, actives largely listed as activators | MCF 10A DNA re-replication, Hoechst nuclear intensity, 48 h; also: % of control where 0% means no effect; nearly all actives have a fitted effect of over 50% in size
HT1080 IDH1KD tx: toxicity to HT-1080 IDH1 knockdown cells (counter line) | actives 2% (n = 360,000) | HT-1080 IDH1 knockdown viability, ATP luminescence, 48 h | Potency, µM (highest dose often 46.1 µM), for inactives: at the highest dose activity, negative = toxicity, most hits filed as cytotoxic;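 also: 0% = DMSO wells and -100% = cell-free medium wells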
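CellTiter-Glo luminescence after 48 h compound exposure at 37 degrees C of IDH1-knockdown HT-1080 cells in 5% FBS RPMI. %Activity scaled between DMSO wells and cell-free media wells, with curves fitted and assigned curve classes.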
HT1080NT lethal: kills 2HG-producing HT-1080-NT fibrosarcoma cells; HT-1080-NT fibrosarcoma viability, CellTiter-Glo ATP luminescence, 48 h; Potency, µM (doses to about 46.1 µM), for the others: at the top dose activity, negative = less viability, hits mostly cytotoxic; actives 1.6% (n = 360,000); AID 686970;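 also: NT is the 2HG producing partner of a matched IDH1 knockdown line; 0% = DMSO-treated cells and -100% = media-only wells without cells; nearly all actives have a fitted effect of over 55% in size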
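Luminescent CellTiter-Glo readout after 48 hours of compound exposure at 37 degrees C defined viability of HT-1080-NT cells. Activity was normalized to DMSO wells and cell-free media wells; concentration-response curves were fitted and assigned curve classes.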
KB-3-1 tox: KB-3-1 parental cell cytotoxicity; Potency, µM (doses to about 46.1 µM), hits mostly cytotoxic; KB-3-1 viability, CellTiter-Glo ATP luminescence, 72 h; actives 1.4% (n = 400,000); also: % is scaled to controls: 0 for no effect and ±100 for the full control effect; nearly all actives have a fitted effect of over 60% in size
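Luminescent ATP read-out (CellTiter-Glo) measures survival of drug-naive KB-3-1 cells after 72 h compound exposure at 37 °C. Titration series was screened from lowest to highest concentration, with DMSO vehicle plates as background controls.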
SW480 rerep: induces DNA re-replication in SW480 colon adenocarcinoma cells; SW480 DNA re-replication, Hoechst DNA content imaging, 48 h; AID 624297; actives 1.8% (n = 340,000); Potency, µM (top dose mostly 46.1 µM), without a hit: at the highest dose re-replication activation, usual class: activators; also: % of control where 0% means no effect; nearly all actives have a fitted effect of over 55% in size
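Readout is total intensity of Hoechst-stained nuclei, excited at 405 nm and collected at 500-530 nm. Compound treatment lasted 48 hr at 37 C in 5% CO2 before staining.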
KB-V1 MDR tox: kills drug-selected multidrug resistant KB-V1 cells; KB-V1 MDR cells viability, CellTiter-Glo, 72 h; actives 3.4% (n = 400,000); Potency, µM (series often up to 46.1 µM), hits mostly cytotoxic; AID 1347076; also: % is scaled to controls: 0 for no effect and ±100 for the full control effect; nearly all actives have a fitted effect of over 60% in size
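Luminescent ATP read-out (CellTiter-Glo, 10 min) measures survival of drug-selected KB-V1 MDR cells after 72 h, 37 degrees C compound exposure. Medium: phenol-red-free DMEM, 10% FBS. Values from fitted concentration-response curves.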
An asterisk follows results filed as active; i = inactive; ? = inconclusive; nt = no result given; [ ] = another dose, or the depositor's remark. Calls follow the shape of the dose curve; as a rule, active = well fitted curve in the direction sought with a large enough effect; inconclusive = small, poorly fitted or top-dose-only effect, or another doubt; inactive = no such curve, though single readings can be large; an effect the other way counts as inactive or inconclusive. Potency is read from the fitted curve at half-maximal effect.

SMILES | MCF10A rerep | HT1080 IDH1KD tx | HT1080NT lethal | KB-3-1 tox | SW480 rerep | KB-V1 MDR tox
Cc1cccc(NC(=O)c2sc3nc4c(c(-c5cccs5)c3c2N)CN(C)CC4)c1 | 16µM* | -13% | -5% | i | ? | i
Cc1cccc(N(CC(=O)Nc2ccc(F)cc2)S(C)(=O)=O)c1 | -1% | 11% | 8% | i | 6% | 16µM*
Cc1cc(C)c2nc(N3C(=O)C(O)=C(C(=O)c4ccco4)C3c3ccco3)sc2c1 (stereo not given) | 18µM* | ? | ? | i | 16µM* | i
O=C(COC(=O)c1cccs1)NCc1ccco1 | -13% | -1% | -1% | i | -6% | i
COc1cc(OC)cc(-c2cc3cc4c(cc3cn2)OCO4)c1 | ? | 0.58µM* | 0.92µM* | ? | 2.6µM* | ?
Cc1ccc2cc(C#N)c(NCCNC(=O)C3CCC3)nc2c1C | ? | 0% | -1% | ? | ? | 15µM*
Cc1cccc(-n2ncc(C(=O)N3CCN(C4CCCCC4)CC3)c2C2CCN(C(=O)OC(C)(C)C)CC2)c1 | nt | nt | nt | i | nt | i
Cc1ccc(S(=O)(=O)Nc2ccccc2C(C(=O)OC(C)(C)C)C(=O)OC(C)(C)C)cc1 | nt | -10% | -28% | i | nt | ?
CCCCOc1ccccc1C(=O)N(Cc1cccc(F)c1)C1CCS(=O)(=O)C1 (stereo not given) | nt | nt | nt | i | nt | i
CC(=O)c1cc(C#N)c(SCc2ccccc2C#N)nc1C | ? | ? | ? | 16µM* | ? | 10µM*
COc1ccc(C(=O)/C=C2/C(=O)Nc3ccccc32)c(OC)c1 | 23µM* | 23µM* | 18µM* | ? | ? | ?
c1ccc(CN2CCC(Nc3nc(-c4cccnc4)nc4ccccc34)CC2)cc1 | ? | 21µM* | ? | ? | ? | ?
CCN1CCN(CCNC(=O)c2ccc(/C=C3\Sc4ccccc4N(Cc4ccccc4F)C3=O)cc2)CC1 | 13µM* | 21µM* | 16µM* | i | 18µM* | ?
Nn1c(SCC(=O)NC2CCCCCC2)nnc1-c1ccco1 | nt | 0% | 1% | i | nt | i
NC(N)=N/N=C/c1ccccc1 | 0% | 0% | 10% | i | 0% | i
O=C(N/N=C/c1cc(Br)cc(Br)c1O)c1cccc(S(=O)(=O)N2CCOCC2)c1 | -2% | ? | -26% | ? | 0.65µM* | i
O/C(=C\c1nc2ccccc2nc1/C=C(\O)c1ccccc1)c1ccccc1 | 11% | ? | 21µM* | i | 0% | i
Cc1ccc(Cn2cc(CN3CC(N4CCN(CCO)CC4)CS3(=O)=O)nn2)cc1 (stereo not given) | nt | 3% | 0% | i | nt | i
COc1ccc(C(=O)N=C2CCC(C#N)=C3c4cc(OC)c(OC)cc4CCN23)cc1 | ? | 0% | -2% | ? | 6% | 12µM*
O=C(Cc1cccc2ccccc12)Nc1nc2ccccc2[nH]1 | 0% | 13µM* | 13µM* | i | ? | 18µM*
Cc1[nH][nH]c(=O)c1C(c1ccc(-c2ccc(Cl)c(Cl)c2)o1)c1c(C)[nH][nH]c1=O | 2.9µM* | -11% | -24% | i | 14% | i
C=CC[C@@H](CC(=O)N(CCO)Cc1ccccc1)C(=O)N[C@H](COC(=O)[C@@H](CC=C)Cc1ccc(F)cc1)Cc1c[nH]c2ccccc12 | ? | ? | ? | ? | 0% | ?
COc1cc2ncnc(N3CCN(C(=O)Nc4ccc(Oc5ccccc5)cc4)CC3)c2cc1OC | nt | nt | nt | i | nt | i
N#Cc1c(-c2cccnc2)c2c([nH]c1=O)-c1ccccc1OC2 | 15µM* | 10% | 16% | i | 2.6µM* | i
O=c1ccn([C@@H]2O[C@H](CNCc3c(OCc4ccccc4F)ccc4ccccc34)[C@@H](O)[C@H]2O)c(=O)[nH]1 | nt | ? | ? | i | nt | i
SMILES | MCF10A rerep | HT1080 IDH1KD tx | HT1080NT lethal | KB-3-1 tox | SW480 rerep | KB-V1 MDR tox
CCCCOC(=O)c1cc(-c2ccc(/C=N/n3cnnc3)o2)ccc1Cl | -3% | -12% | -1% | i | 2% | 18µM*
Cc1ccc(OCC(=O)Nc2cc(-c3nc4cc(Cl)ccc4o3)ccc2C)c(C)c1 | nt | nt | nt | i | nt | i
COc1ccc(/C(N)=N/OC(=O)c2c(-c3ccccc3Cl)noc2C)cc1OC | ? | 16µM* | ? | ? | ? | ?
Cc1sc2ncnc(OCC(=O)N3CCN(S(=O)(=O)c4ccc(Cl)cc4)CC3)c2c1C | 6% | 5% | 0% | i | 9% | i
Cc1ccccc1CN1CCC(CNc2ncnc3onc(-c4ccc(Cl)cc4)c23)CC1 | nt | nt | nt | i | nt | i
CCNc1nc(C#N)nc(N2CCOCC2)n1 | nt | nt | nt | i | nt | i
COc1ccc(/C=C2/CSC/C(=C/c3ccc(OC)c(OC)c3)C2=O)cc1OC | ? | 5.8µM* | 5.8µM* | 4.6µM* | 2.9µM* | 1.5µM*
O=C(c1ccc(S(=O)(=O)N2CCOCC2)cc1)N1CCN(C2=NS(=O)(=O)c3ccccc32)CC1 | 0% | 14% | 6% | i | -4% | i
CCOc1ccc(CCNC(=O)c2cc3c(-c4ccccc4F)nn(C)c3s2)cc1 | nt | nt | nt | i | nt | i
Cc1ccc(F)cc1NC(=O)c1ccc(NS(=O)(=O)c2ccc(Br)s2)cc1 | ? | 6% | -2% | i | ? | 16µM*
COc1ccccc1C(=O)Nc1c(C(=O)N2CCN(c3ccccc3F)CC2)oc2ccccc12 | nt | nt | nt | i | nt | i
Cc1ccc(CNC(=O)COC(=O)c2ccccc2OCC(=O)Nc2ccc(Br)cc2)cc1 | nt | -4% | -4% | nt | nt | nt
CCn1c(SCC(=O)Nc2ccccc2)nc2c([nH]c3ccccc32)c1=O | nt | nt | nt | i | nt | i
COc1cc(C(=O)Nc2ccc3c(c2)ncn3C)cc(OC)c1OC | 3.7µM* | ? | ? | ? | ? | ?
CCOC(=O)c1c(NC(=O)c2cc(=O)c3c(C)cc(C)cc3o2)sc(C(C)=O)c1C | nt | nt | nt | i | nt | i
O=C(NN=C1CCCCCC1)c1cc(-c2ccccc2)nc2ccccc12 | 16µM* | ? | -26% | ? | 5% | i
